Measured values: PubChem BioAssay
For part of these data: Entries with a potency or affinity are not part of this list. Active and inactive are the calls of the source.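 Rule for the calls, unless noted: active = fitted half-maximal concentration within the tested dose range, moderate curve steepness, a statistically real signal drop, and little compound fluorescence or tag-binding interference; inactive = the rest.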

Columns and labels:
[1] = target: Cell division control protein 42 homolog (Homo sapiens) (UniProt P60953); test: inhibition of fluorescent GTP binding to constitutively active Cdc42 – biochemical, multiplex bead flow cytometry, Bodipy-FL-GTP, dose response (AID 1333)
[2] = target: Cell division control protein 42 homolog (Homo sapiens) (UniProt P60953); test: inhibition of fluorescent GTP binding to wildtype Cdc42 – biochemical, multiplex bead flow cytometry, Bodipy-FL-GTP, dose response (AID 1334;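 active = fitted half-maximal concentration within the tested range, moderate curve steepness, significant signal drop, and little compound fluorescence or bead-linkage interference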); conditions: bead-based flow cytometry, Bodipy-FL-GTP binding to GST-Cdc42; at 100 µM (top of the series) unless noted
[3] = target: GTPase HRas (Homo sapiens) (UniProt P01112); test: Ras wt fluorescent GTP loading blockade – biochemical, wildtype, multiplex bead flow cytometry, dose response (AID 1335;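 active = fitted half-maximal concentration within 10 nM to 100 µM, steepness 0.5 to 2, significant signal drop, low assay interference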); conditions: bead-based flow cytometry, Bodipy-GTP binding to GST-Ras; at 100 µM (top of the series) unless noted
[4] = system: Ras-related protein Rab-7a (dog), GTP binding; test: blockers of fluorescent GTP binding to Rab7 – biochemical, wildtype, multiplex bead flow cytometry, dose response (AID 1336; call rule not given here)
[5] = target: Ras-related C3 botulinum toxin substrate 1 (Homo sapiens) (UniProt P63000); test: inhibition of wildtype Rac1 nucleotide loading – biochemical, multiplex bead flow cytometry, dose response (AID 1340;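 active = dose curve with midpoint inside tested range, moderate steepness, plateau gap beyond fit error, low compound glow and bead-link interference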); conditions: GST-Rac1 beads, Bodipy-FL-GTP binding; at 100 µM (top of the series) unless noted
[6] = target: GTPase HRas (Homo sapiens) (UniProt P01112); test: blockade of GTP loading onto mutant Ras – biochemical, activated mutant, multiplex bead flow cytometry, dose response (AID 1341;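 active = dose-response curve with midpoint inside the tested range, moderate steepness, significant amplitude and little compound fluorescence or bead-attachment interference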;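 note: GST-tagged constitutively activated Ras mutant immobilized on beads and multiplexed with other GTPases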)

Sequence of GTPase HRas (Homo sapiens) (P01112 whole entry, looked up): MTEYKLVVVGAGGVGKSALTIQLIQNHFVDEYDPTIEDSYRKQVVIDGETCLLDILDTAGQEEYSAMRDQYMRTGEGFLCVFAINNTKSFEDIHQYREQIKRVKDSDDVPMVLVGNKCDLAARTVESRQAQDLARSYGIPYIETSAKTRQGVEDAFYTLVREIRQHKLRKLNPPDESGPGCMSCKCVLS
Sequence of Cell division control protein 42 homolog (Homo sapiens) (P60953 whole entry, looked up): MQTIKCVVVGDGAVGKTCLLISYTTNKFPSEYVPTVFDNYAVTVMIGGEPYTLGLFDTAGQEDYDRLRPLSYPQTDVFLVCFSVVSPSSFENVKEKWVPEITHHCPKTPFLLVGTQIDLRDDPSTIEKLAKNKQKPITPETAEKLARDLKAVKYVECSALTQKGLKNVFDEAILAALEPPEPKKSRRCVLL

SMILES | outcome [1] | fluorescence, percent of control (lower = inhibition) [2] [%] | GTP binding, percent of control [3] [%] | outcome [4] | GTP binding signal, raw median fluorescence (lower = inhibition) (MCF (arbitrary fluorescence units)) [5] | outcome [6]
CC(C)(C)C(=O)OCC1OC(n2cnc(C(N)=O)n2)C(O)C1O (stereo not given) | inactive | 35.8 | 81.6 | inactive | 266 | inactive
O=C(O)c1nnn(Cc2ccccc2)c1C(=O)O | inactive | 60.5 | 82.2 | inactive | 33 | inactive
O=C(Nc1ccc(N2CCOCC2)c(Cl)c1)c1ncn[nH]1 | inactive | 104 | 203 | inactive | 241 | inactive
O=S1(=O)N=C(N(CCO)/N=C/c2ccccc2)c2ccccc21 | inactive | 31.3 | 63.2 | inactive | 139 | inactive
NC1=NC(=O)/C(=C\c2ccc(O)c([N+](=O)[O-])c2)S1 | inactive | 26.8 | 58.3 | inactive | 116 | inactive
COC(=O)c1cccnc1SCc1ccccc1 | inactive | 46 | 61.1 | inactive | 184 | inactive
Cc1ccc(-n2nc3c(SCCN4CCOCC4)nnc(C)c3c2C)cc1 | inactive | 49 | 64.6 | inactive | 194 | inactive
CC(=O)OC(C(=O)NC1CCCCC1)c1ccc(Cl)cc1 (stereo not given) | inactive | 34.5 | 82.1 | inactive | 240 | inactive
Cc1ccc(-c2ccc(/C=C3\SC(N4CCOCC4)=NC3=O)o2)cc1 | inactive | 31.4 | 71.6 | inactive | 195 | inactive
COc1ccccc1OCCn1cc(C(=O)O)c2ccc(Cl)cc21 | inactive | 57 | 201 | inactive | 61.4 | inactive
O=C(O)c1ccccc1SCc1ccc2c(c1)OCO2 | inactive | 71 | 79.2 | inactive | 0 | inactive
Cc1ccc(-n2c(=O)cc(N3CCN(C(=O)c4ccco4)CC3)[nH]c2=O)cc1 | inactive | 36.6 | 81.3 | inactive | 286 | inactive
CCCc1cc(-n2ccnc2)n2c(nc3ccccc32)c1C#N | inactive | 172 | 195 | inactive | 212 | inactive
COc1ccccc1OCCn1cc(C(=O)O)c2ccc(C)cc21 | inactive | 47.9 | 184 | inactive | 55.5 | inactive
COc1cc2c(cc1OC)-c1cc(NC3CCCCCCC3)nc(=O)n1CC2 | inactive | 33.3 | 68.6 | inactive | 142 | inactive
COc1ccc(N(CC(=O)Nc2cccc(C)c2C)S(=O)(=O)c2c(C)n[nH]c2C)cc1 | inactive | 33.4 | 74.3 | inactive | 170 | inactive
Cc1ccc(OCCn2cnc3cc([N+](=O)[O-])ccc3c2=O)cc1 | inactive | 38.1 | 85.1 | inactive | 190 | inactive
COCCOC(=O)c1c(C)oc2ccc(OC(=O)c3ccc4c(c3)OCO4)cc12 | inactive | 31.7 | 83.9 | inactive | 262 | inactive
O=C(O)c1ccc(CSCc2ccccc2)o1 | inactive | 62.4 | 91.5 | inactive | 41.9 | inactive
N#CC(c1ccc(Cl)nn1)c1ccc(Cl)cc1Cl (stereo not given) | inactive | 34.5 | 77.7 | inactive | 263 | inactive
COc1cc(N=c2oc3c(C)ncc(CO)c3cc2C(N)=O)cc(OC)c1OC | inactive | 26.9 | 58.2 | inactive | 139 | inactive
O=C1Nc2ccc(Br)cc2C12NNc1ccccc1O2 (stereo not given) | inactive | 33 | 77.8 | inactive | 182 | inactive
COc1cc([N+](=O)[O-])cc(/C=N/NC(=O)c2ccc(NC(=O)c3ccc(C)cc3)cc2)c1O | inactive | 33 | 77.6 | inactive | 226 | inactive
CCCCN1C(=O)/C(=C/C=C2\N(C)c3ccccc3C2(C)C)SC1=S | inactive | 128 | 134 | inactive | 235 | inactive
CCOc1cccc(Nc2cc3n(c(=O)n2)CCc2cc(OC)c(OC)cc2-3)c1 | inactive | 32 | 71.9 | inactive | 186 | inactive
CN(C)c1ccc(/C=C2\SC(=S)N(Nc3ncc(C(F)(F)F)cc3Cl)C2=O)cc1 | inactive | 139 | 236 | inactive | 230 | inactive
CCOc1cc(/C=C2/NC(=O)NC2=O)cc([N+](=O)[O-])c1O | inactive | 28.3 | 64.7 | inactive | 146 | inactive
CC(C)OCCCn1c(=NC(=O)c2ccncc2)c(C#N)cc2c(=O)n3ccccc3nc21 | inactive | 88.2 | 160 | inactive | 161 | inactive
Cc1cc(/C=C2\SC(=S)N(Cc3ccco3)C2=O)c(C)n1-c1cccnc1 | inactive | 137 | 95.2 | inactive | 209 | inactive
O=C(O)c1cc(N2N=C(C(F)(F)F)/C(=C/C=C/c3ccco3)C2=O)ccc1Cl | inactive | 22.4 | 69.8 | inactive | 174 | inactive
